Measured values taken from the supplement of paper PMC6555819.

Legend:
Test in all cases: PBM binding z-score (relative to random genomic background probes); higher = stronger binding; sequences stand for … in GC…GCGATTGACAGCGTAGAATGAAGG
[1] = tested on: RARb homodimer (NR concentration 270 nM)
How it was run: (§1)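 Probes were double-stranded and carried 34-nt variable regions with direct-repeat seeds, single-nucleotide variants, half-site ablations and random human genomic background sequences, printed on custom Agilent 4×180K protein-binding microarrays. Arrays were incubated 1 h with ligand-free nuclear receptor dimers in PBS pH 7.4, 2% milk, 0.02% Triton X-100, 1 mM DTT, 0.2 mg/mL BSA and 0.4 mg/ml salmon testes DNA. Antibodies against each partner (one per run) detected binding, and scanned fluorescence was regression-normalized. Binding z-scores use the random background probes as reference.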

[2] = tested on: RARg:RXRa (NR concentration 270 nM, RXRa partner concentration 90 nM)
How it was run: as §1

[3] = tested on: RARg homodimer (NR concentration 270 nM)
How it was run: as §1

[4] = tested on: RXRa DBDmut IVT, anti-RXR (DBD mutation: RXRa K156A/R161A, NR concentration 90 nM)
How it was run: as §1

[5] = tested on: RXRa homodimer (NR concentration 180 nM)
How it was run: as §1

[6] = tested on: THRa:RXRa (NR concentration 90 nM, RXRa partner concentration 90 nM)
How it was run: as §1

[7] = tested on: THRa homodimer (NR concentration 90 nM)
How it was run: as §1

[8] = tested on: VDR homodimer (NR concentration 270 nM)
How it was run: as §1

Sequence	PBM binding z-score [1]	PBM binding z-score [2]	PBM binding z-score [3]	PBM binding z-score [4]	PBM binding z-score [5]	PBM binding z-score [6]	PBM binding z-score [7]	PBM binding z-score [8]
ATCGAGAGGTCGAAGGTGAGTATACCCACCCGAA	1.46	3.28	2.62	1.02	4.3	1.82	-0.366	0.783
CGAACTAGGTCATTGTCAGGACAGTGAATAGTAA	2.62	4.33	4.35	2.31	2.37	4.27	2.09	1.82
CCGACTGGGGCAGAAAGGGTACCATACCATCCGG	0.624	0.0836	0.273	-1.36	0.143	-0.36	-0.53	-0.349
GCGTATAGGTAATACAAGGTGAAAGTCCGATTGT	0.95	0.423	0.499	0.141	0.647	4.35	1.03	0.00145
ATCTCTAGGTAATACTCAGTTCAGTGAAGAACGC	1.14	0.732	0.671	0.98	0.582	1.37	1.33	1.89
TCGTATAGGTAAACAGGTGAAAGTCCGTAAGTTA	1.14	0.368	0.358	1.41	0.637	0.794	0.786	0.302
CGAACTAGGTCATCGACAGGACAGTGAATAGTAA	2.75	4.84	4.87	2.2	2.72	3.06	0.98	1.39
TCTTGTAGATCAAAGGTTATGAAAGCCGAAGCCT	1.25	1.65	0.684	0.966	3.08	1.46	-0.27	0.204
CGTCAAAGTTCAACTAAGATAACGTAAAGCACGC	3.75	5.82	6.58	4.65	5.25	2.98	0.329	3.75
TCGAGTAGGTTACCAAAGGGGCATTCAGCTTTCT	1.34	2.2	0.617	0.44	0.779	0.46	-0.71	0.0103
TCATATAGGTAAAGGTTAAAGTCGAACGATATGA	2	2.68	2.28	1.27	3.91	1.81	-0.146	0.675
GATACAGGGTCGAGGCCAGAGTACGCGTATTGAT	1.31	1.98	1.9	0.497	2.13	1.67	0.075	0.897
TCATATAGGTAGAGGTGAAAGTCGAACGATATGA	1.04	1.18	1.11	0.392	1.77	1.41	-0.0362	0.0889
TCATATTGGTAAAAGGTGAAAGTCGGTGTGGTAA	2	1.24	0.709	1.66	1.99	1.62	0.665	0.829
GCTAGCAGGCCTTTTGGGTCACTCAATGACGGGC	1.39	0.621	0.516	-0.579	0.552	2.11	0.611	-0.536
TCATATAGGTAAGCAGGTGAAAGTCCGTAAGTTA	0.479	0.2	-0.071	0.903	0.347	0.462	0.196	-0.0581
TCTGCTAGGTCTGTTGGTCAGCTAACGAGCTGCC	-0.195	-0.258	-0.599	0.00538	-0.403	-0.454	-0.978	-1.23
TCGAGTGGGTTAGGGGCATTCAGAATGGCGTCGA	1.21	0.178	-0.204	0.231	0.603	1.23	0.84	1.54
GGAACGAGGGCATTCGAGTTGAAAGCATGGCGAT	0.677	1.02	1.19	3.05	1.12	3.9	-0.523	3.1
TCTGACAGGTGAAGGTAACTCAGGTACGCAGTCG	0.819	0.644	0.639	0.827	0.901	1.5	0.158	0.222
TCGAGTAGGTTAGGGGCATTCCGAATGGCGTCGA	0.646	0.44	-0.221	0.278	0.54	0.556	-0.0824	0.859
GCTCCTAGGTCAGGTTGGTCAGCTAACGGGTACG	3.18	2.91	3.46	0.888	1.47	2.27	1.22	0.591
AGTCAAAGTTCATCTCGGTAACGTAAGATATGCT	3.93	5.53	6.02	4.57	4.35	2.58	-0.318	4.92
ATCTCTCGGTAAAGTTCAGTGAAAGATCGATAGA	2.62	2.19	2.56	1.17	1.06	0.717	0.426	2.27
AGCTCTAGGTAAGACTCAGTTCAGTGAAGAACGC	0.218	-0.161	-0.269	0.149	-0.208	0.465	0.312	1.14
AATACAGGGTCACTAGGCCAGACTAGGTACGAAT	3.25	5.28	4.68	2.72	5.35	3.44	1.22	2.17
